Hits are enriched below; roughly 8.3% of the tested compounds scored in any of these assays.
BCR signal inh: chronic active BCR signaling inhibition; ABC-DLBCL IkBa-CBG/CBR reporter, luminescence ratio, 4 h; Potency, µM (highest dose often 46.1 µM), inactives show at the top dose activity change, negative = inhibition, hits mostly inhibitors; 340,000 compounds, 0.05% hits; AID 493014; active = well fitted inhibition curve with a large enough effect in the signal ratio, with a control signal flat, not every such curve was filed as active; inconclusive = small, poorly fitted or top-dose-only effect, or effect the other way, or a change in a side signal; the % refers to the signal ratio;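 note: potency is the fitted concentration of half-maximal effect; plate controls were basal doxycycline-induced cells for no effect and cells given 10 µM MG132 for full effect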
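TMD8 ABC-DLBCL cells carrying doxycycline-inducible green luciferase fused to IkappaBalpha plus unfused red luciferase were exposed to compounds (up to 46 uM) for 4 hrs at 37C. Activity came from the overlap-corrected green/red luminescence ratio.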
MCF10A rerep: induces DNA re-replication in MCF 10a normal breast cells. MCF 10A DNA re-replication, Hoechst nuclear intensity, 48 h. Potency, µM (highest dose often 46.1 µM), for the others: at the top dose activity, positive = re-replication, actives largely listed as activators. 350,000 compounds, 2.9% hits. AID 624296; note: potency is the fitted concentration of half-maximal effect; % of control where 0% means no effect; nearly all actives have a fitted effect of over 50% in size
SW480 rerep: induces DNA re-replication in SW480 colon adenocarcinoma cells; 340,000 compounds, 1.8% hits; SW480 DNA re-replication, Hoechst DNA content imaging, 48 h; Potency, µM (top dose mostly 46.1 µM), for inactives: at the highest dose re-replication activation, actives largely listed as activators; note: potency is the fitted concentration of half-maximal effect; % of control where 0% means no effect; nearly all actives have a fitted effect of over 55% in size
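250 cells/well; 23 nL cpd via pin tool; 48 hr, 37 C, 5% CO2; Hoechst 40 min; imager read of total nuclear intensity, ex 405/em 500-530 nm.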
Giardia kill: kills Giardia lamblia; Giardia lamblia trophozoite viability; 340,000 compounds, 0.15% hits; activity change, % at 7.66 µM, hits read low; in the data active = activity change below about -80%; inconclusive = between about -30% and that limit;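 note: parasites exposed to compound for two days anaerobically before the ATP read; % is set by controls: 0 for no effect and ±100 for the full control effect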
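Giardia trophozoites, 100 cells per well, were exposed to compounds for 48 hrs at 37 deg C under anaerobic conditions; viability was then read as ATP content by bioluminescence after 15-30 min at room temperature.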
Gal4-VP16 FLuc: Gal4-VP16 reporter inhibition counter-screen | Drosophila S2 Gal4-VP16 UAS-luciferase, luminescence, 20 h | Potency, µM (titrated, usually from 53.6 µM), without a hit: at the top dose activity, negative = inhibition, hits mostly inhibitors | 310,000 compounds, 3.5% hits;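 note: Gal4-VP16 expression switched on by copper sulfate through the metallothionein promoter; potency is the fitted concentration of half-maximal effect; % is set by controls: 0 for no effect and ±100 for the full control effect; nearly all actives have a fitted effect of over 50% in size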
RORg inh: blocks mouse ROR gamma transcriptional activity; P51450; Drosophila S2 Gal4-RORgamma UAS-luciferase reporter, 20 h; Potency, µM (series often up to 53.6 µM), without a hit: top-dose activity change, negative = inhibition, hits mostly inhibitors; 310,000 compounds, 5.4% hits; AID 2551; note: potency is the fitted concentration of half-maximal effect; % is set by controls: 0 for no effect and ±100 for the full control effect; nearly all actives have a fitted effect of over 60% in size
Target sequence (P51450 whole entry, looked up, the tested form may be a part): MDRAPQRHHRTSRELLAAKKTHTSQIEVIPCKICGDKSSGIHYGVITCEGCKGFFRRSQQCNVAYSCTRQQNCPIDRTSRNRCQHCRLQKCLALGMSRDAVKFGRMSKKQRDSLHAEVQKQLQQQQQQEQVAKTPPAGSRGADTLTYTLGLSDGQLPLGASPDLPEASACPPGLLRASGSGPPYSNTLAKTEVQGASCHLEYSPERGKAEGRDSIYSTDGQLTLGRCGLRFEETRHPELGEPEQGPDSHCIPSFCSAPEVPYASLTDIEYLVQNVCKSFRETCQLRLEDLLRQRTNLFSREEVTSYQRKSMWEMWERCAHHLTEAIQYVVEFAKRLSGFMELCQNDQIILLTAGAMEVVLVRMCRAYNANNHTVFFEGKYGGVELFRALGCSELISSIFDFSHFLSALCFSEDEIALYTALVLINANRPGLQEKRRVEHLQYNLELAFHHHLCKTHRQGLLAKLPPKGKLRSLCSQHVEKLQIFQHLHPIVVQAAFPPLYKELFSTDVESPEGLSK
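Stable Schneider cell line, Gal4 DNA-binding domain fused to ROR gamma, UAS-luciferase. Cmpd 1 hr RT → CuSO4 700 uM final → 20 hr RT → luciferase reagent 10 min → luminescence.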
Active calls of the source: *; ? = inconclusive; . = no result given; [ ] = dose if it differs, or a comment. Unless noted, calls come from the whole dose curve; as a rule, active = well fitted curve in the direction sought with a large enough effect; inconclusive = small, poorly fitted or top-dose-only effect, or another doubt; inactive = no such curve, though single readings can be large; an effect the other way counts as inactive or inconclusive.

SMILES	BCR signal inh	MCF10A rerep	SW480 rerep	Giardia kill	Gal4-VP16 FLuc	RORg inh
CCN(CC(=O)Nc1ccc(NC(C)=O)cc1)C(=O)c1ccc(S(=O)(=O)N2CCCC2)cc1	.	3%	3%	-26	.	.
CC1CCCCN1C(=O)c1cc(S(=O)(=O)N2CCOCC2)ccc1Cl (stereo not drawn)	1%	3%	-6%	-15	.	.
COc1cc(NC(=O)CN(C)Cc2cccc(F)c2)c(C)cc1[N+](=O)[O-]	-3%	-4%	-1%	-7	-4%	5%
CN1CCN(C(=O)/C=C/c2cn(-c3ccccc3)nc2-c2ccc3c(c2)OCCO3)CC1	1%	?	?	14	-2%	-21%
CC(C)NC(=S)NCc1cccnc1	?	-3%	-2%	6	2%	8%
COc1cccc(C2=CC(c3cccc(OC)c3OC)n3nnnc3N2)c1 (stereo not drawn)	-19%	8.9µM*	1%[9.22 µM]	?	-19%	3.2µM*
Cc1cccc(N=C2NN=C(c3c(C)[nH]c4ccccc34)CS2)c1	?	15µM*	?	7	?	33%
OCc1ccnc2c(O)cccc12	6.3µM*	5.2µM*	1.2µM*	1	-2%	43%
CCc1ccc(OCC2c3cc(OC)c(OC)cc3CCN2C(=S)NCCOC)cc1 (stereo not drawn)	-7%	10%	-5%	-19	-12%	20%[10 µM]
CCC(=O)Nc1nnc(-c2ccco2)o1	?	0%	-17%	-12	-14%	?
Cc1cccc(N=Nc2c(C)[nH]n(C(N)=S)c2=O)c1C	?	.	.	.	1.6µM*	0.4µM*
COc1ccc(C(=O)NNC(=O)C23CC4CC(CC(C4)C2)C3)c(OC)c1	0%	?	-6%	3	2%	0%
S=c1[nH]nc(-c2cc(-c3ccccn3)nc3ccccc23)o1	1%	0%	-4%	7	0%	5µM*
COc1ccc(/C=C/c2c([N+](=O)[O-])c(=O)n(C)c(=O)n2C)c(OC)c1	-1%	19%	-1%	8	-11%	-19%
S=c1nccc(-c2cccs2)[nH]1	-15%	1%	1%	28	7.9µM*	4µM*
COc1cc(C2=NOC(C(=O)Nc3c(C)n(C)n(-c4ccccc4)c3=O)C2)cc(OC)c1OC (stereo not drawn)	2%	6%	-6%	-10	-6%	15%
N=c1n(Cc2ccccc2)c2ccccc2n1CC(O)COc1ccccc1 (stereo not drawn)	?	26µM*	?	-10	-21%	5%
COc1cc2c(c(OC)c1OC)-c1ccc(SC)c(=O)cc1C(NC(=O)C(F)(F)F)CC2 (stereo not drawn)	.	?	0.021µM*	4	.	.
Cc1ccc(-c2csc(Cc3nc(-c4cc5ccccc5oc4=O)cs3)n2)cc1	?	1%	-4%	-11	-27%	38%
CNc1ccc(/C=C/C(=O)c2cccc3ccccc23)cc1[N+](=O)[O-]	-13%	?	16µM*	-9	4%	29%
Cc1cc(C)n2[nH]c(=O)c(N=Nc3cccc(C(F)(F)F)c3)c2n1	?	-3%	2%	19	?	13µM*
COc1ccc(Cn2c(=O)[nH]c3cc(C(=O)N4CCN(Cc5ccccc5)CC4)ccc3c2=O)cc1	8%	20%	2%	-6	-4%	?
O=C(c1cccc([N+](=O)[O-])c1)N1CCN(c2ccccn2)CC1	7%	-3%	16µM*	-4	3%	23%
O=C(c1cccc([N+](=O)[O-])c1)c1ccccn1	-1%	-4%	-23%	0	2%	1%
COc1cc(OC)nc(NC(=S)NC(=O)c2ccccc2)n1	?	5%	6%	-2	?	5µM*
SMILES	BCR signal inh	MCF10A rerep	SW480 rerep	Giardia kill	Gal4-VP16 FLuc	RORg inh
CCCC(=O)Nc1ccc(C(=O)NNC(=S)NC(=O)c2cccs2)cc1	14%	?	-3%	-15	-22%	10µM*
Cc1[nH]n(-c2ccccc2)c(=O)c1C(c1cccc([N+](=O)[O-])c1)c1c(C)[nH]n(-c2ccccc2)c1=O	-1%	?	1%	2	-14%	25%
C=CCn1c(-c2ccc(Cl)cc2)c[nH]c1=S	?	18%	?	8	2.8µM*	2µM*
O=C(COc1ccccc1)Nc1nnc(-c2ccc(Cl)s2)o1	0%	2%	-1%	-9	20µM*	13µM*
CS(=O)c1ccc(-n2c(=O)n(Cc3ccccc3)c(=O)c3[nH]cnc32)cc1 (stereo not drawn)	-11%	1%	-7%	3	-2%	-3%
O=C(Nc1nccs1)c1ccc(Cl)c(S(=O)(=O)N2CCCCC2)c1	.	?	0%	5	?	10µM*
CCN1CCN(C(=O)N[C@H](C(=O)N[C@@H]2C(=O)N3C(C(=O)O)=C(CSc4nnnn4C)CS[C@@H]23)c2ccc(O)cc2)C(=O)C1=O	.	.	.	.	-10%[17 µM]	-9%[16.9 µM]
Cc1ccccc1OCC(=O)N/N=C/c1ccc2c(c1)OCCO2	-8%	12µM*	?	-7	?	-37%
O=C(N/N=C/c1ccccc1)NC1CCCCC1	-4%	-38%	-88%	-1	-11%	42%
COc1c(Cl)cnn(-c2ccccc2)c1=O	?	?	?	1	0%	-14%
CN(C(=S)NC(=O)c1ccc(Cl)cc1)C1CCCCC1	?	8%	2%	0	0.79µM*	0.32µM*
COc1cccc(NC(=O)COC(=O)Cn2c(C)csc2=O)c1	2%	0%	1%	2	.	.
CC(C)c1ccc(/C=C2\SC(=S)N(CCC(=O)N3CCCCC3CCO)C2=O)cc1 (stereo not drawn)	?	3%	-1%	6	?	10µM*
COC(=O)[C@@]1(Cc2ccc(OC)cc2)[C@H]2c3cc(C(=O)N(C)C)n(Cc4ccc(OC(F)(F)F)cc4)c3C[C@H]2CN1C(=O)c1ccccc1	-1%	?	18µM*	-2	-11%	?
CCc1ccc(C2c3[nH]c4ccccc4c3CCN2C(=O)c2cc(C)nn2C)cc1 (stereo not drawn)	-28%	23µM*	?	-20	-9%	19%
Cc1ccc(C(=O)CSc2nnc3c4ccccc4nc(C(C)(C)C)n23)cc1	-1%	6.5µM*	13µM*	-10	-16%	-8%[10 µM]

Screening results from PubChem BioAssay.
